The results in this text go back to PubChem BioAssay (EPA / NIEHS).

Several values for one entry are separate records, joined by “and”; a condition that tells them apart may be missing. Identical values can stand only once. Results filed as inconclusive are left out. Activity calls are given as the source filed them. How the source made its calls: active means hit-call score of the fitted dose curve at least 0.9, where 1 is the maximum; inconclusive means response in the unintended direction; inactive means score below 0.9.

Experiment [1] deals with rat CYP2C11, Cyp2c11 (gene 29277) (UniProt P08683). Briefly: NVS_ADME_rCYP2C11: NovaScreen (NVS) CYP450-related Enzyme Activity (ADME) Assay for rat CYP2C11 (AID 2283118). As for the experimental part: (§1) NVS_ADME_rCYP2C11 is a biochemical, single-readout assay that uses extracted gene-proteins in a cell-free assay. Measurements were taken 0.33 hour after chemical dosing in a 96-well plate.NVS_ADME_rCYP2C11 is one of one assay component(s) measured or calculated from the NVS_ADME_rCYP2C11 assay. It is designed to make measurements of enzyme activity, a form of enzyme reporter, as detected with fluorescence intensity signals by Fluorescence technology.Data from the assay component NVS_ADME_rCYP2C11 was analyzed into 1 assay endpoint. This assay endpoint, NVS_ADME_rCYP2C11, was analyzed in the positive analysis fitting direction relative to Acetonitrile as the negative control and baseline of activity. Using a type of enzyme reporter, loss-of-signal activity can be used to understand changes in the enzymatic activity as they relate to the gene Cyp2c11. Furthermore, this assay endpoint can be referred to as a primary readout, because this assay has produced multiple assay endpoints where this one serves a enzymatic activity function. To generalize the intended target to other relatable targets, this assay endpoint is annotated to the cyp intended target family, where the subfamily is xenobiotic metabolism.
Sequence of rat CYP2C11, Cyp2c11 (gene 29277) (P08683 whole entry, looked up): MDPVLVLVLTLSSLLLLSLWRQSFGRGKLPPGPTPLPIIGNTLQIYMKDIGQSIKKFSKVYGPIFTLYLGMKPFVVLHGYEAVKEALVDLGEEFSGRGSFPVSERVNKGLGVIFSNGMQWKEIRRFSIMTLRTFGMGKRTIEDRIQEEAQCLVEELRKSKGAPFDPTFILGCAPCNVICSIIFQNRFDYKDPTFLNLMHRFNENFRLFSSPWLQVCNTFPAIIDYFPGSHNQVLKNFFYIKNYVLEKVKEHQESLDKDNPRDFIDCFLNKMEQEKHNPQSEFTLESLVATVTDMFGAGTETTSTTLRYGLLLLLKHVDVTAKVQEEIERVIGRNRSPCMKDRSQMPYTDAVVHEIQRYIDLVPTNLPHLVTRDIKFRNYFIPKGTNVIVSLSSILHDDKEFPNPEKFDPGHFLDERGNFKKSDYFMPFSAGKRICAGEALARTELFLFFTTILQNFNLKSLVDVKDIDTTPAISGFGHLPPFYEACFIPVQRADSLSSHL
(§2) Binding assays used specific radioligands (tritiated, iodinated) with non-radioactive competitive displacement ligands in agonist or antagonist protocols (as indicated) and various reference compounds and inhibitors to titrate specific binding to receptors and transporters. Most enzyme assays (CYPs, kinases, phosphatases, proteases, HDACs) used recombinant protein and specific substrates (fluorescence mostly, some colorimetric and radioactive) and inhibitors, followed by a biochemical separation of substrate and product. All assays for the biochemical HTS were initially run in duplicate at a single concentration (10 uM for CYP450 assays and 25 uM for all others). […] Each assay was run with positive and negative controls, and concurrent controls on every plate. The follow-up (secondary) screen tested active chemical-pairs in concentration series, as well as a few additional assays not tested in the primary screen, some selected negative inactives, and several cases re-run in the concentration series for confirmatory purposes.

In experiment [2] the test system is rat CYP2C6, gene 293989. In words: NVS_ADME_rCYP2C6: NovaScreen (NVS) CYP450-related Enzyme Activity (ADME) Assay for rat CYP2C6 (AID 2283120). The method in brief:
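Cell-free recombinant rat CYP2C6 with fluorogenic substrate, read by fluorescence 1 h after dosing; acetonitrile as negative control. Primary screen at 10 uM in duplicate, actives then in concentration-response up to 20 uM.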

The target of experiment [3] is rat CYP2D2, Cyp2d26 (gene 25053) (UniProt P10634). In words: NVS_ADME_rCYP2D2: NovaScreen (NVS) CYP450-related Enzyme Activity (ADME) Assay for rat CYP2D2 (AID 2283124). The procedure:
as §1, with “NVS_ADME_rCYP2D2” for “NVS_ADME_rCYP2C11”, “0.75” for “0.33”, “plate.NVS_ADME_rCYP2D2” for “plate.NVS_ADME_rCYP2C11”, “NVS_ADME_rCYP2D2,” for “NVS_ADME_rCYP2C11,”, “Cyp2d2.” for “Cyp2c11.”
(§3) Binding assays used specific radioligands (tritiated, iodinated) with non-radioactive competitive displacement ligands in agonist or antagonist protocols (as indicated) and various reference compounds and inhibitors to titrate specific binding to receptors and transporters. Most enzyme assays (CYPs, kinases, phosphatases, proteases, HDACs) used recombinant protein and specific substrates (fluorescence mostly, some colorimetric and radioactive) and inhibitors, followed by a biochemical separation of substrate and product. All assays for the biochemical HTS were initially run in duplicate at a single concentration (10 uM for CYP450 assays and 25 uM for all others). Assay-chemical combinations meeting a pre-defined threshold (e.g., 30% inhibition and other criteria defined below) were then run in singleton concentration-response format with maximum concentration of 20 uM for CYPs and 50 uM for all others. Each assay was run with positive and negative controls, and concurrent controls on every plate. The follow-up (secondary) screen tested active chemical-pairs in concentration series, as well as a few additional assays not tested in the primary screen, some selected negative inactives, and several cases re-run in the concentration series for confirmatory purposes.

Experiment [4] concerns rat CYP3A1, gene 25642. Briefly: NVS_ADME_rCYP3A1: NovaScreen (NVS) CYP450-related Enzyme Activity (ADME) Assay for rat CYP3A1 (AID 2283126). The method in brief:
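Cell-free recombinant CYP assay with fluorescent substrate, read 0.5 h after dosing. Screened at 10 uM in duplicate, hits at up to 20 uM in concentration-response; loss of signal versus acetonitrile baseline.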

The target of experiment [5] is human Acetylcholinesterase (AChE), ACHE (gene 43) (UniProt P22303). Briefly: NVS_ENZ_hAChE: NovaScreen (NVS) Enzymatic Assay for human Acetylcholinesterase (AChE) (AID 2283129). The procedure: NVS_ENZ_hAChE is a biochemical, single-readout assay that uses extracted gene-proteins in a cell-free assay. Measurements were taken 0.33 hour after chemical dosing in a 96-well plate.NVS_ENZ_hAChE is one of one assay component(s) measured or calculated from the NVS_ENZ_hAChE assay. It is designed to make measurements of enzyme activity, a form of enzyme reporter, as detected with absorbance signals by Colorimetric technology.Data from the assay component NVS_ENZ_hAChE was analyzed into 1 assay endpoint. This assay endpoint, NVS_ENZ_hAChE, was analyzed in the positive analysis fitting direction relative to DMSO as the negative control and baseline of activity. Using a type of enzyme reporter, loss-of-signal activity can be used to understand changes in the enzymatic activity as they relate to the gene ACHE. Furthermore, this assay endpoint can be referred to as a primary readout, because this assay has produced multiple assay endpoints where this one serves a enzymatic activity function. To generalize the intended target to other relatable targets, this assay endpoint is annotated to the esterase intended target family, where the subfamily is acetylcholinesterase.
Sequence of human Acetylcholinesterase (AChE), ACHE (gene 43) (P22303 whole entry, looked up): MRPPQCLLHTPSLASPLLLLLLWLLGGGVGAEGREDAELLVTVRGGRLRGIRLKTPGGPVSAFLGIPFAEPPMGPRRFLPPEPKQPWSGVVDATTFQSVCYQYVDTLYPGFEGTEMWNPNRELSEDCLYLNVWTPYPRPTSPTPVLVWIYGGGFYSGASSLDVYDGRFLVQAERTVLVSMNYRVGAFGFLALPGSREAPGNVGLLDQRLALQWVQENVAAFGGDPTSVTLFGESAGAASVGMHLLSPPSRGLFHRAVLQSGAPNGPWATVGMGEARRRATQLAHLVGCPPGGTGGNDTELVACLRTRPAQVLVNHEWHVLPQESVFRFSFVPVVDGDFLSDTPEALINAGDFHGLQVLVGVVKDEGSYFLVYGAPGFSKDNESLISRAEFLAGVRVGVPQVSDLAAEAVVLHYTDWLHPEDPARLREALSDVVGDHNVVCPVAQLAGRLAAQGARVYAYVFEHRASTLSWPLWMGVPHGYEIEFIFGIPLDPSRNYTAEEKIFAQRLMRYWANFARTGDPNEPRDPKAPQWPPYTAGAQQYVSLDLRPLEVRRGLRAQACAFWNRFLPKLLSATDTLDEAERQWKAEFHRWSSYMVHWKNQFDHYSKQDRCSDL
as §2

Experiment [6] addresses rat CYP2C13, Cyp2c13 (gene 171521) (UniProt P20814). In words: NVS_ADME_rCYP2C13: NovaScreen (NVS) CYP450-related Enzyme Activity (ADME) Assay for rat CYP2C13 (AID 2283121). The procedure, abridged:
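Recombinant rat CYP2C13 with fluorogenic substrate, 0.75 h cell-free incubation; primary screen in duplicate at 10 uM, actives followed in concentration series. Fluorescence loss relative to acetonitrile control indicates inhibition.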

For experiment [7], the target named is rat CYP3A2, Cyp3a2 (gene 266682) (UniProt P05183). Briefly: NVS_ADME_rCYP3A2: NovaScreen (NVS) CYP450-related Enzyme Activity (ADME) Assay for rat CYP3A2 (AID 2283128). The procedure, abridged: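 Cell-free rat CYP3A2 enzyme assay with fluorescent substrate, read 0.5 h after dosing. Primary duplicate screen at 10 uM; actives run in concentration-response up to 20 uM, relative to acetonitrile baseline.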
Sequence of rat CYP3A2, Cyp3a2 (gene 266682) (P05183 whole entry, looked up): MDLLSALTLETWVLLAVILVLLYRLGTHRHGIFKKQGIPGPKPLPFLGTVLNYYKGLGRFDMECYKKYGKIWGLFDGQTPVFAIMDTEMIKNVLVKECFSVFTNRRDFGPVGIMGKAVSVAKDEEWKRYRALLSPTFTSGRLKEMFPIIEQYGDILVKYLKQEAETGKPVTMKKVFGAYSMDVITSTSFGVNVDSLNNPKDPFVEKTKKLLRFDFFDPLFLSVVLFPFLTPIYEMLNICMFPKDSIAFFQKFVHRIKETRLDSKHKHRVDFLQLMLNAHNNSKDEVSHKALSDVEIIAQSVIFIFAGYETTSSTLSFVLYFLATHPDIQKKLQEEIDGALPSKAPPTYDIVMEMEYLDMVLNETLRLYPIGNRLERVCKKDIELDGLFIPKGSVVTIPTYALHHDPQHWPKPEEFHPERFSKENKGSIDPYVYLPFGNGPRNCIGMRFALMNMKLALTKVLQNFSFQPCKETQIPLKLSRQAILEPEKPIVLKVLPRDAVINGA

For experiment [8], the target named is human AMP-activated Protein Kinase, alpha 1 (AMPKa1), PRKAA1 (gene 5562) (UniProt Q13131). Briefly: NVS_ENZ_hAMPKa1: NovaScreen (NVS) Enzymatic Assay for human AMP-activated Protein Kinase, alpha 1 (AMPKa1) (AID 2283130). As for the experimental part: NVS_ENZ_hAMPKa1 is a biochemical, single-readout assay that uses extracted gene-proteins in a cell-free assay. Measurements were taken 1 hour after chemical dosing in a 384-well plate.NVS_ENZ_hAMPKa1 is one of one assay component(s) measured or calculated from the NVS_ENZ_hAMPKa1 assay. It is designed to make measurements of enzyme activity, a form of enzyme reporter, as detected with fluorescence intensity signals by Fluorescence and electrophoretic mobility shift technology.Data from the assay component NVS_ENZ_hAMPKa1 was analyzed into 1 assay endpoint. This assay endpoint, NVS_ENZ_hAMPKa1, was analyzed in the positive analysis fitting direction relative to DMSO as the negative control and baseline of activity. Using a type of enzyme reporter, loss-of-signal activity can be used to understand changes in the enzymatic activity as they relate to the gene PRKAA1. Furthermore, this assay endpoint can be referred to as a primary readout, because this assay has produced multiple assay endpoints where this one serves a enzymatic activity function. To generalize the intended target to other relatable targets, this assay endpoint is annotated to the kinase intended target family, where the subfamily is serine/threonine kinase.
Sequence of human AMP-activated Protein Kinase, alpha 1 (AMPKa1), PRKAA1 (gene 5562) (Q13131 whole entry, looked up): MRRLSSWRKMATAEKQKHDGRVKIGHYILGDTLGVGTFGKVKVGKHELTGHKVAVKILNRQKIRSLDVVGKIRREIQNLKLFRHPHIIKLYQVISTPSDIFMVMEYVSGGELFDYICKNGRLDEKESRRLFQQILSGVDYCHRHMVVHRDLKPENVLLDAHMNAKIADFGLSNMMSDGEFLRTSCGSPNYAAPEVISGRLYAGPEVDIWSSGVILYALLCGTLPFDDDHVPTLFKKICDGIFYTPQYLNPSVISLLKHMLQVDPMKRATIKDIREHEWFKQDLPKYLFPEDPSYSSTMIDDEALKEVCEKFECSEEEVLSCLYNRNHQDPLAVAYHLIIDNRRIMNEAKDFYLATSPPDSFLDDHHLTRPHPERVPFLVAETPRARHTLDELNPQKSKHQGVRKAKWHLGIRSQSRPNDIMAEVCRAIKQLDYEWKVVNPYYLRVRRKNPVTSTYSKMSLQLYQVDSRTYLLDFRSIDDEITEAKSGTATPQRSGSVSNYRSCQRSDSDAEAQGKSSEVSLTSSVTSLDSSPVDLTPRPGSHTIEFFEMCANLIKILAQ
as §3

For experiment [9], the target named is rat CYP2D1, Cyp2d1 (gene 266684) (UniProt P10633). Briefly: NVS_ADME_rCYP2D1: NovaScreen (NVS) CYP450-related Enzyme Activity (ADME) Assay for rat CYP2D1 (AID 2283122). As for the experimental part:
as §1, with “NVS_ADME_rCYP2D1” for “NVS_ADME_rCYP2C11”, “0.75” for “0.33”, “plate.NVS_ADME_rCYP2D1” for “plate.NVS_ADME_rCYP2C11”, “NVS_ADME_rCYP2D1,” for “NVS_ADME_rCYP2C11,”, “Cyp2d1.” for “Cyp2c11.”
as §3

The test system of experiment [10] is rat CYP2B1, gene 24300. In words: NVS_ADME_rCYP2B1: NovaScreen (NVS) CYP450-related Enzyme Activity (ADME) Assay for rat CYP2B1 (AID 2283117). As for the experimental part: as §1, with “NVS_ADME_rCYP2B1” for “NVS_ADME_rCYP2C11”, “0.75” for “0.33”, “plate.NVS_ADME_rCYP2B1” for “plate.NVS_ADME_rCYP2C11”, “NVS_ADME_rCYP2B1,” for “NVS_ADME_rCYP2C11,”, “Cyp2b1.” for “Cyp2c11.”
as §3

Sequence of rat CYP2C13, Cyp2c13 (gene 171521) (P20814 whole entry, looked up): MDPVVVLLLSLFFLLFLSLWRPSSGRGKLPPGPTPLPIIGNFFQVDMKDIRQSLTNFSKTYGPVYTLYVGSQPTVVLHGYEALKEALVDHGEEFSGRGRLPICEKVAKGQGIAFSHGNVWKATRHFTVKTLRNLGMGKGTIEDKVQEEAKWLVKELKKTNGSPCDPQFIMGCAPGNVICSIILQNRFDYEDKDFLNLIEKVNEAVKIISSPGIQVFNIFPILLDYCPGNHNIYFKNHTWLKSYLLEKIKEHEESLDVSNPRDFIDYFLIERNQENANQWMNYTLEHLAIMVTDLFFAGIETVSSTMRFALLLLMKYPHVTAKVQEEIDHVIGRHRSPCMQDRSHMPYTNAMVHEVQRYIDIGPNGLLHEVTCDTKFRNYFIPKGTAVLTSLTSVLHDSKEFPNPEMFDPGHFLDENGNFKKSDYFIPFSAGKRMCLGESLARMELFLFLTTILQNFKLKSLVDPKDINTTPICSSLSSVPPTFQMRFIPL
Sequence of rat CYP2D2, Cyp2d26 (gene 25053) (P10634 whole entry, looked up): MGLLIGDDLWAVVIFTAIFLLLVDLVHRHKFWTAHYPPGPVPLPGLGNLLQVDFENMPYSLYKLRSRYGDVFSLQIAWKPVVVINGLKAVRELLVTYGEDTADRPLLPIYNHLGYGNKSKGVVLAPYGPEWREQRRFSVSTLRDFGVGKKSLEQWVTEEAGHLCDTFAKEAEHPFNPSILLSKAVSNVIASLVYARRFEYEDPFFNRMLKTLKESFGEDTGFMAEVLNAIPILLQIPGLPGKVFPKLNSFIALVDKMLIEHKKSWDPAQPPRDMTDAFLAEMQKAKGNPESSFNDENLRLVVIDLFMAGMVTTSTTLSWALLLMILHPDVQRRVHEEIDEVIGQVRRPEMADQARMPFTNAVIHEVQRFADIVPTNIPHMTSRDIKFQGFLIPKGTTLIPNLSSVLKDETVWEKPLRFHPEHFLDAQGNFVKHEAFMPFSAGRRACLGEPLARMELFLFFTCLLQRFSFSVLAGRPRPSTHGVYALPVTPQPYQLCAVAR
Sequence of rat CYP2D1, Cyp2d1 (gene 266684) (P10633 whole entry, looked up): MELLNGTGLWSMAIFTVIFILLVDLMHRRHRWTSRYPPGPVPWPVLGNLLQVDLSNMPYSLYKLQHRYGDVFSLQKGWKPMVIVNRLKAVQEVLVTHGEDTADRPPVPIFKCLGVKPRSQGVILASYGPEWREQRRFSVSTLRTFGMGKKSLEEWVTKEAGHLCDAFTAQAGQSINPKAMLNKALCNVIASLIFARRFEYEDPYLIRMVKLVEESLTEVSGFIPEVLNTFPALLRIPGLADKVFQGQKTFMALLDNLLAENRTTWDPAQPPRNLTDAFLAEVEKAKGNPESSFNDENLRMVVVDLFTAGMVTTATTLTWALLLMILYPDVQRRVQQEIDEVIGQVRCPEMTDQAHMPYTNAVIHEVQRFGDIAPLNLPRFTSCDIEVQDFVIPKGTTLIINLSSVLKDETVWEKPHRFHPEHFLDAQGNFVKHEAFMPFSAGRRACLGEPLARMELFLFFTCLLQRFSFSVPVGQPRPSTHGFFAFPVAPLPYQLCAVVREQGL

As to `CC(C)N(C(=O)COc1nnc(C(F)(F)F)s1)c1ccc(F)cc1`, the half-maximal activity concentration (AC50) is 6.6 µM (active) in experiment [1]; 7.85 µM (active) in experiment [2]; 10 µM (active) in experiment [3]; 7.94 µM (active) in experiment [4]; 16.5 µM (active) in experiment [5].

Turning to `O=C(O)C(F)(F)C(F)(F)C(F)(F)C(F)(F)C(F)(F)C(F)(F)C(F)(F)F`, in experiment [4], the result was inactive.

For the compound `C#CCN1C(=O)COc2cc(F)c(N3C(=O)C4=C(CCCC4)C3=O)cc21`, the AC50 in [6] is 0.992 µM (active); in [7], 5.33 µM (active).

With `O=S(=O)(O)C(F)(F)C(F)(F)C(F)(F)C(F)(F)C(F)(F)C(F)(F)C(F)(F)C(F)(F)F`, the AC50 in [1] was 0.0854 µM (active); in experiment [8], 15.7 µM (active) and 5.63 µM (active). Besides, the compound was classed as inactive in experiment [4].

Regarding `COP(=S)(OC)Oc1ccc([N+](=O)[O-])cc1`, the AC50 in [1] is 2.77 µM (active); in experiment [2] it was 0.344 µM (active); in experiment [6] it was 6.55 µM (active); in [4], 6.49 µM (active); in experiment [7], 4.97 µM (active). Besides, the result in [5] was inactive.

With `N#Cc1c(Cl)c(Cl)c(Cl)c(C#N)c1Cl`, the result in [3] and in experiment [5] was inactive. The AC50 is 1.22 µM (active) in experiment [4], 0.241 µM (active) in experiment [7] and 4.96 µM (active) in experiment [8].

On to `Cc1[nH]c(=O)n(C(C)(C)C)c(=O)c1Cl`, for which the AC50 in experiment [9] is 3.45 µM (active).

For `CNC(=O)Oc1ccccc1OC(C)C`, the AC50 in experiment [5] is 25 µM (active).

Regarding `CN1CSC(=S)N(C)C1`, the AC50 in [10] was 3.9 µM (active).

Take `CCC(C)Nc1c([N+](=O)[O-])cc(C(C)(C)C)cc1[N+](=O)[O-]` (configuration not stated): the compound was classed as inactive in [6].

On to `CCOCN(C(=O)CCl)c1c(C)cccc1CC`, for which the AC50 in experiment [2] was 10 µM (active).

As to `[2H]C1([2H])[n+]2ccccc2-c2cccc[n+]2C1([2H])[2H]`, in experiment [3], the AC50 was 10 µM (active). Moreover, in experiment [5], the call was inactive.

`COc1nn(CSP(=S)(OC)OC)c(=O)s1`: the AC50 in experiment [10] is 2.65 µM (active); in [1], 0.564 µM (active); in experiment [2], 0.258 µM (active); in experiment [4] it was 4.25 µM (active); in [7], 0.774 µM (active).

As to `CNC(=O)CSP(=S)(OC)OC`, the AC50 in experiment [2] is 4.77 µM (active); in [7], 5.06 µM (active).

Turning to `Oc1cc(Cl)ccc1Oc1ccc(Cl)cc1Cl`, the AC50 in [3] was 10 µM (active). In addition, the outcome in experiment [8] was inactive.

`CCOC1Oc2ccc(OS(C)(=O)=O)cc2C1(C)C` (configuration not stated): the AC50 in [1] is 4.18 µM (active); in experiment [6], 7.5 µM (active); in experiment [4] it was 6.95 µM (active). The call in experiment [9] was inactive.
